# Reference: PubChem BioAssay AID1508600 (Functional Genomics Laboratory (NCATS/FGL), 2020)
# Out of some 53,000 sequences screened, about 3,700 (7%) were called active. The full list was thinned out, with actives kept by preference. Values without a mark were called inactive.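 Rule for the calls: active = gene knockdowns whose robust z-score for IL-1 alpha signal is at least 2 or at most -2, so actives lie on both sides; inactive = the rest.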
# Assay: Components of the Cytosolic LPS Sensing Pathway: Gene Identification via Genome-wide siRNA Screen;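 note: robust z of the log signal after scaling to non-targeting control siRNA wells of the plate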
# Conditions: RAW264.7 macrophages, IL-1a HTRF, actives lie on both sides, screened at 100 nM (by protocol), cells primed 5 h with Pam3CSK4 first
# How it was run: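 Supernatant IL-1a by HTRF from RAW264.7 cells primed with Pam3CSK4 (5 hours) and transfected with LipidA (24 hour) after 48h siRNA knockdown at 100 nM; cell viability checked with CellTiter-Glo.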
row,Sequence,z-score
1,GGAACAUUGGCAUCACGACTT against Acy1,0.901
2,GGCUGAAGUUACUUUGGAUTT against Nup98,-2.03 (active)
3,GCUGUAUCAGUCUUUCUAUTT against Cyp27b1,0.442
4,GGGUCUGCUACAUCUUCGGTT against Ino80e,2.27 (active)
5,GGACACCACGUUCACCAAGTT against Rbm38,-0.36
6,GCACUUUGUGCUAUAUAAGTT against Mapk14,0.616
7,GGUGUUAACAAAAUGUACCTT against Phyh,2.54 (active)
8,CCUUCCUACAACAAGUGUGTT against Galnt1,2.02 (active)
9,GCCUGUCCUGUGAUGACAUTT against Olfr406,-1.96
10,GCUGAUCAUCCGUUUCACUTT against Hdc,-0.227
11,GGACCAUGCUGGAUACUAUTT against Yrdc,1.74
12,CCCUCGUUGAAUUAAACUUTT against Zfp385b,0.88
13,GCACUAAAUCCUUUGAUAUTT against Olfr307,1.08
14,GCUAUUGAGUUAUCGUUGCTT against Stam2,0.715
15,GGAUCAGAGAAGGAAAAAATT against Hspa12a,-1.98
16,GCUUCGACACUUUAUUUCUTT against Cnp,0.26
17,GCUUAAGGAUCCAUAAUGUTT against Musk,0.981
18,GGUCCAUUGGGAGUUUGAGTT against Slc2a6,3.14 (active)
19,GGCCAUAUUAAGUAUGGAGTT against Fam118a,-0.34
20,ACAUGACAAACAACACUAUTT against Olfr960,-0.891
21,GGAACAGUUCAAGUGAAGCTT against Sertad2,-0.0174
22,GGCAUGCUGGAAUCAAACATT against Dppa2,0.699
23,GGACGGAGCUGUAAUUGCATT against Arhgef12,2.16 (active)

row,Sequence,z-score
1,GGCAUUUGCACAGUUUAUGTT against Upp2,-1.42
2,GGGAAUGCACUACAACUACTT against Chpf,1.16
3,GCCAUAGAAGUAGAAGUAGTT against Rbmx2,-2.29 (active)
4,GCUAGAUAAACUCUCUCAATT against Cxcr5,0.73
5,GGUUAAAAUGCCAUAACAATT against Ksr1,-1.26
6,CCAGGAUUGAUUUAGAAAATT against BC107364,1.29
7,AUGCCUAUACAAUUCUGUGTT against Olfr1167,0.0339
8,GAACUUUUUUUCUGUGAACTT against Olfr175,-1.58
9,GCUUAAGUGUGAUACAGUGTT against Rars2,2.45 (active)
10,GCGAUUGUCCAAGAAUUCCTT against Crcp,0.822
11,GGCUAACCGUAUCAGUCAUTT against Podnl1,-1.23
12,GCAAUAAUCGUUCUCAAAATT against Prkab1,1.5
13,GGCGCAAUGCUCAUGUGAATT against Gzmc,-0.54
14,GGACACAAGGUCGCCAUCUTT against Tcf7l1,-0.502
15,GCAACAUCCAGGCUUGCCUTT against Tmem107,-0.874
16,GCUUUGAGAACCUUGGUAATT against Rab9b,-0.652
17,GCCUUUGUGAGGAUUAAACTT against Fam83f,-0.000611
18,GUCACAAGCUGUCCAACAATT against Ndufa7,-2.25 (active)
19,GGAUCAAGGAGGAUUUCAATT against Tprg,2.38 (active)
20,GGCUGGAAUCACUGAUAUUTT against Hddc3,0.527
21,GGUUGCAUUGUAGGGUUGGTT against Olfr129,0.221
22,GGAACUCUCAAGAGAGAAUTT against Dnajc14,0.233
23,GGCAAUGUCAGAGCUAAUCTT against Mettl25,0.596

row,Sequence,z-score
1,CCUUGGAGAGAGAAGACAUTT against Rpp38,0.292
2,GCCUUUCUCGCUACUUAGUTT against Cltc,2.83 (active)
3,GCAGGUCUAAUAAUGGUCATT against Syt12,-0.536
4,GAUGUUCUUUGUCCACAUGTT against Olfr666,-0.325
5,GGAAUGUGCCUAAGUUUGGTT against Ufc1,1.08
6,CCAGUACAGAUGUGUUAAATT against N4bp2l2,1.68
7,GCAUUUUUCGUUAGGAAAATT against Esco2,3.13 (active)
8,GCUAACAAGCUAGCAUUUATT against Ltv1,-1.17
9,GGAAAAAGAGCUUUUGGUCTT against Piwil2,0.528
10,CCAGCUUCAUGCGUUUAAATT against Stx16,1.4
11,GAGCUAAGCAAGAUGCUAGTT against Sox17,3.97 (active)
12,GCGGGUGAAAUACACCAAGTT against Trim28,-2.2 (active)
13,GGCCAAGAAAAAAGAAAGATT against Slc22a2,0.126
14,GGAAAAGAAGACCUACACCTT against Ppp1r1c,-2.04 (active)
15,CCUACUGGAGUCUCCUCUUTT against Tmem116,0.36
16,GGGAAGACAAGAACAACUUTT against Pitrm1,0.756
17,GGCUGUAUGACUCAGCUCUTT against Olfr711,-0.912
18,GCGGUAUGGCAUGGUACAUTT against LTO1,-0.855
19,GGUUCUCCAUACUUAUGCCTT against Prex1,2.97 (active)
20,GGUGCUGUUUAAAACACAGTT against Aurka,1.25
21,GGAGAUCGAAAAGAAUUUCTT against Mx2,1.17
22,GGAGUUGCCUCUGAAGACCTT against Ccm2l,0.797
23,GGAAUGGAAUACAAAGUCATT against Isg20l2,-0.305
